In PubChem BioAssay:
Potency and affinity values are given separately. Calls of active or inactive are those of the source. The limit is not given here; nearly all actives have IC50 up to about 0.98 µM.

The compounds below were run against Calcium-dependent protein kinase 1 (Plasmodium falciparum (isolate 3D7)) (UniProt P62344) (assay: PfCDPK1 kinase inhibitors, biochemical, TCAMS library (AID 1159585;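 also: inhibitors leave more ATP so luminescence rises with inhibition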)). Details: recombinant PfCDPK1, Kinase-Glo ATP depletion luminescence.
Calcium-dependent protein kinase 1 (Plasmodium falciparum (isolate 3D7)), sequence (P62344 whole entry, looked up): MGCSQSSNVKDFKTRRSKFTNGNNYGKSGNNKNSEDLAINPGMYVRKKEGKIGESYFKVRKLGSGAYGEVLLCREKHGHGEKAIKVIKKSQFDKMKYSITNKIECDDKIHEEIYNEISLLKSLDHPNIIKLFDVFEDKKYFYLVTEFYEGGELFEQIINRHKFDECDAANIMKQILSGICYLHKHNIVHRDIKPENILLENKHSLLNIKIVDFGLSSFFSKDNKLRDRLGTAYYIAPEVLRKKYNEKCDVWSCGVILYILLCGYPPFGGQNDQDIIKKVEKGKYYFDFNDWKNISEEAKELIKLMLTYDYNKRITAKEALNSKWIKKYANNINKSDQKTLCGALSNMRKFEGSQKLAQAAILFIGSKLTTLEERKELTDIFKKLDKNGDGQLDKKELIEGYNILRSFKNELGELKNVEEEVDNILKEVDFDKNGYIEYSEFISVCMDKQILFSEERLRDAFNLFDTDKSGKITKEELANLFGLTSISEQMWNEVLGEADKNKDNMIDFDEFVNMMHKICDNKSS

outcome, inactive:
CN1CCCN(Cc2ccc(-c3cccc(NC(=O)c4ccc(C#N)cc4)c3)cc2)CC1
COc1ccc(C2CCN(C#N)C2)cc1OC1CCCC1 (stereo unspecified)
COc1cc2nc(N3CCN(C(=O)c4cccc(I)c4)CC3)nc(N)c2cc1OC
CN(CCNCc1ccc(-c2cccc(-c3nc4ccccc4[nH]3)c2)cc1)S(C)(=O)=O
COc1cccc2c(C)cc(NCc3ccc(Cl)cc3)nc12
CCOC(=O)c1[nH]c(-c2cccnc2)nc1NC(=S)NCc1ccccc1
CCOC(=O)c1cnc2c(OC)cc(OC)c(Cl)c2c1Nc1ccccc1
FC(F)(F)c1ccc2nc(-c3ccc(-c4ccc(CNCC5CCCO5)cc4)s3)[nH]c2c1 (stereo unspecified)
CCCCOP(=O)(OCCCC)C(=Cc1ccc(O)c2ccccc12)P(=O)(OCCCC)OCCCC
Cc1cc2c3c(N)nc(N)nc3ccc2n1C(C)C
CN1CCN(CC(=O)Nc2ccc(-c3cccc(-c4nc5ccc(F)cc5[nH]4)c3)cc2)CC1
CCN1CCC(N(Cc2ccc(-c3ccc(C(F)(F)F)cc3)cc2)C(=O)Cn2c(CCc3cccc(F)c3F)cc(=O)c3cn(C)nc32)CC1
O=C(Nc1ccc(N2CCN(c3ncccc3C(F)(F)F)CC2)nc1)c1cccs1
COCCn1c(-c2cccc(Cl)c2)nn(-c2ccc([N+](=O)[O-])cc2C#N)c1=S
O=S(=O)(NCCN1CCCC1)c1cccc(-c2ccc(CNCc3ccccc3)cc2)c1
COc1cccc(NC(=O)[C@H](C(C)C)n2c(=O)[nH]c3ccccc3c2=O)c1
